Reference: PubChem BioAssay (Tox21)
Records with an inconclusive call do not appear. Active and inactive are the calls of the source. The call rests on the fitted dose curve; in most records, active means well fitted curve in the direction sought with a large enough effect in the repeat runs; inconclusive means weak or mixed curves; inactive means no such curve, though single readings can be large; an effect the other way counts as inactive or inconclusive.

Columns and labels:
[1] = qHTS RealTime-Glo MT Cell Viability Assay in HepG2 cells - 40 hour (AID 1224870); conditions: RealTime-Glo luminescence; series mostly up to 76.8 µM; further: nearly all actives have a fitted effect of over 50% in size
How it was run: (§1)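 Real-time viability: cells seeded at 600 per well together with NanoLuc and cell-permeant prosubstrate, compounds added after 5 h incubation. Luminescence tracked at 0, 8, 16, 24, 32 and 40 h of exposure.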

[2] = qHTS RealTime-Glo MT Cell Viability Assay in HEK293 cells - 16 hour (AID 1224872); conditions: RealTime-Glo luminescence; series mostly up to 76.8 µM; further: top concentration of the series differs between compounds; nearly all actives have a fitted effect of over 50% in size
How it was run: (§2)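 Cells + reagent dispensed (600 cells/well, HEK293) → 5 h at 37 C/5% CO2 → 23 nL compound in DMSO pinned → 40 h at 37 C → luminescence read at 0, 8, 16, 24, 32, 40 h.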

[3] = qHTS RealTime-Glo MT Cell Viability Assay in HepG2 cells - 8 hour (AID 1224873); conditions: RealTime-Glo luminescence; series mostly up to 76.8 µM; further: nearly all actives have a fitted effect of over 55% in size
How it was run: as §1

[4] = qHTS RealTime-Glo MT Cell Viability Assay in HEK293 cells - 40 hour (AID 1224874); conditions: RealTime-Glo luminescence; max response: stronger effect = lower value; further: nearly all actives have a fitted effect of over 50% in size; further: potency means the concentration at half of the fitted maximal effect
How it was run: (§3)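 Viable HEK293 cells reduce a cell-permeant prosubstrate; the product diffuses out and is consumed by NanoLuc in the medium to give light. Compounds went in after a 5 h incubation and plates were read over the treatment course.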

[5] = A CellTox Green Cytotoxicity Assay to monitor cytotoxicity in HEK293 cells - 24 hour (AID 1224875); conditions: CellTox Green fluorescence; series mostly up to 76.8 µM; further: nearly all actives have a fitted effect of over 45% in size
How it was run: (§4)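 Fluorescence intensity, read at 0, 8, 16, 24, 32 and 40 h of compound treatment, reflected dye binding to DNA of dead HEK293 cells; compounds (23 nL, DMSO) were added 5 h after plating cells with reagent.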

[6] = qHTS RealTime-Glo MT Cell Viability Assay in HepG2 cells - 32 hour (AID 1224877); conditions: RealTime-Glo luminescence; series mostly up to 76.8 µM; further: nearly all actives have a fitted effect of over 55% in size
How it was run: (§5)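 Real-time, nonlytic viability: 600 HepG2 cells/well mixed with NanoLuc enzyme plus prosubstrate; 5 h settle, compound (DMSO) added by pintool; luminescence monitored over 40 h at 37 C.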

[7] = qHTS RealTime-Glo MT Cell Viability Assay in HEK293 cells - 0 hour (AID 1224880); conditions: RealTime-Glo luminescence; series mostly up to 76.8 µM; further: top concentration of the series differs between compounds; nearly all actives have a fitted effect of over 45% in size
How it was run: as §3

[8] = A CellTox Green Cytotoxicity Assay to monitor cytotoxicity in HEK293 cells - 32 hour (AID 1224881); conditions: CellTox Green fluorescence; series mostly up to 76.8 µM; further: nearly all actives have a fitted effect of over 40% in size
How it was run: as §4

[9] = A CellTox Green Cytotoxicity Assay to monitor cytotoxicity in HepG2 cells - 0 hour (AID 1224882); conditions: CellTox Green fluorescence; series mostly up to 76.8 µM; further: nearly all actives have a fitted effect of over 35% in size
How it was run: (§6)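 Using 1536-well format, dye-containing HepG2 suspension was seeded, allowed 5 h at 37 C/5% CO2, dosed by pintool with compounds, positive and negative controls, and imaged for fluorescence across 40 h.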

[10] = qHTS RealTime-Glo MT Cell Viability Assay in HepG2 cells - 16 hour (AID 1224885); conditions: RealTime-Glo luminescence; series mostly up to 76.8 µM; further: nearly all actives have a fitted effect of over 50% in size
How it was run: as §5

[11] = qHTS RealTime-Glo MT Cell Viability Assay in HEK293 cells - 24 hour (AID 1224886); conditions: RealTime-Glo luminescence; series mostly up to 76.8 µM; further: nearly all actives have a fitted effect of over 50% in size; further: potency means the concentration at half of the fitted maximal effect
How it was run: as §2

[12] = qHTS RealTime-Glo MT Cell Viability Assay in HEK293 cells - 8 hour (AID 1224887); conditions: RealTime-Glo luminescence; series mostly up to 76.8 µM; further: nearly all actives have a fitted effect of over 50% in size; further: potency means the concentration at half of the fitted maximal effect
How it was run: as §3

[13] = A CellTox Green Cytotoxicity Assay to monitor cytotoxicity in HEK293 cells - 16 hour (AID 1224888); conditions: CellTox Green fluorescence; series mostly up to 76.8 µM; further: nearly all actives have a fitted effect of over 35% in size
How it was run: as §4

[14] = qHTS RealTime-Glo MT Cell Viability Assay in HepG2 cells - 0 hour (AID 1224889); conditions: RealTime-Glo luminescence; series mostly up to 76.8 µM; further: nearly all actives have a fitted effect of over 50% in size
How it was run: as §5

[15] = A CellTox Green Cytotoxicity Assay to monitor cytotoxicity in HepG2 cells - 16 hour (AID 1224876); conditions: CellTox Green fluorescence; series mostly up to 76.8 µM; further: nearly all actives have a fitted effect of over 45% in size
How it was run: as §6

[16] = A CellTox Green Cytotoxicity Assay to monitor cytotoxicity in HEK293 cells - 8 hour (AID 1224884); conditions: CellTox Green fluorescence; series mostly up to 76.8 µM; further: nearly all actives have a fitted effect of over 35% in size
How it was run: as §4

[17] = A CellTox Green Cytotoxicity Assay to monitor cytotoxicity in HepG2 cells - 24 hour (AID 1224878); conditions: CellTox Green fluorescence; series mostly up to 76.8 µM; further: nearly all actives have a fitted effect of over 45% in size
How it was run: as §6

[18] = A CellTox Green Cytotoxicity Assay to monitor cytotoxicity in HepG2 cells - 40 hour (AID 1224879); conditions: CellTox Green fluorescence; series mostly up to 76.8 µM; further: nearly all actives have a fitted effect of over 40% in size
How it was run: as §6

[19] = A CellTox Green Cytotoxicity Assay to monitor cytotoxicity in HepG2 cells - 32 hour (AID 1224883); conditions: CellTox Green fluorescence; series mostly up to 76.8 µM; further: nearly all actives have a fitted effect of over 50% in size
How it was run: as §6

[20] = A CellTox Green Cytotoxicity Assay to monitor cytotoxicity in HEK293 cells - 40 hour (AID 1224871); conditions: CellTox Green fluorescence; series mostly up to 76.8 µM; further: nearly all actives have a fitted effect of over 45% in size
How it was run: as §4
On the % scale 0 is the no-effect control and ±100 the full control effect.

C=C[Si]1(C)O[Si](C)(C=C)O[Si](C)(C=C)O[Si](C)(C=C)O1 (centres undefined)
inactive: Potency [1] | Potency [2] | outcome [3] | max response [4] -1.07% | Potency [5] | Potency [6] | Potency [7] | Potency [8] | Potency [9] | outcome [10] | Potency [11] | Potency [12] | Potency [13] | Potency [14]

O=C(c1ccc(Cl)cc1)c1ccc(Cl)cc1
inactive: Potency [1] | Potency [2] | outcome [3] | max response [4] -15% | Potency [5] | Potency [15] | Potency [6] | Potency [8] | Potency [9] | Potency [16] | outcome [10] | Potency [11] | Potency [12] | Potency [13] | Potency [14]

CCCCCCCCS
inactive: Potency [1] | outcome [3] | max response [4] 7.45% | Potency [5] | Potency [15] | Potency [6] | Potency [17] | Potency [18] | Potency [7] | Potency [8] | Potency [9] | Potency [19] | Potency [16] | outcome [10] | Potency [12] | Potency [14]

CCCC1CCCC(=O)O1 (centres undefined)
inactive: Potency [1] | Potency [2] | outcome [3] | Potency [5] | Potency [15] | Potency [6] | Potency [17] | Potency [18] | Potency [7] | Potency [19] | Potency [16] | outcome [10] | Potency [11] | Potency [12] | Potency [13] | Potency [14]

OCCc1ccncc1
inactive: Potency [1] | Potency [2] | max response [4] -8.09% | Potency [5] | Potency [15] | Potency [6] | Potency [17] | Potency [18] | Potency [7] | Potency [8] | Potency [9] | Potency [19] | outcome [10] | Potency [11] | Potency [12] | Potency [14]

[O-][n+]1ccc(Cl)cc1
inactive: Potency [1] | outcome [3] | max response [4] 17.4% | Potency [5] | Potency [15] | Potency [6] | Potency [17] | Potency [18] | Potency [7] | Potency [8] | Potency [9] | Potency [19] | Potency [16] | outcome [10] | Potency [12] | Potency [13] | Potency [14]

Clc1cccc(C(c2ccc3nc[nH]c3c2)n2ccnc2)c1 (centres undefined)
inactive: Potency [1] | outcome [3] | max response [4] -17.1% | Potency [5] | Potency [15] | Potency [6] | Potency [17] | Potency [18] | Potency [7] | Potency [9] | Potency [19] | Potency [16] | outcome [10] | Potency [13] | Potency [14]
active: Potency [12] 3.38 µM

CCCCCCCCCCCCN1CCOCC1
inactive: Potency [1] | Potency [2] | outcome [3] | max response [4] 4.57% | Potency [5] | Potency [15] | Potency [6] | Potency [17] | Potency [8] | Potency [19] | Potency [16] | outcome [10] | Potency [11] | Potency [12] | Potency [14]

Cc1ccc2c(Cl)cc(Cl)c(O)c2n1
inactive: Potency [1] | outcome [3] | max response [4] -5.73% | Potency [5] | Potency [15] | Potency [6] | Potency [17] | Potency [18] | Potency [8] | Potency [9] | Potency [19] | Potency [16] | outcome [10] | Potency [11] | Potency [12] | Potency [14]

COc1ccc(C(=O)Nc2ccccc2)cc1[N+](=O)[O-]
active: Potency [4] 24.7 µM | Potency [11] 24.7 µM | Potency [12] 24.7 µM
inactive: Potency [1] | outcome [3] | Potency [15] | Potency [6] | Potency [17] | Potency [18] | Potency [7] | Potency [9] | Potency [19] | Potency [16] | outcome [10] | Potency [13] | Potency [14]

CC(C)=CCCC(C)C=O (centres undefined)
inactive: Potency [20] | Potency [2] | outcome [3] | max response [4] 3.8% | Potency [5] | Potency [15] | Potency [6] | Potency [17] | Potency [18] | Potency [7] | Potency [9] | Potency [19] | Potency [16] | outcome [10] | Potency [11] | Potency [12] | Potency [13] | Potency [14]

S=c1[nH][nH]c(=S)s1
inactive: Potency [20] | outcome [3] | Potency [5] | Potency [15] | Potency [6] | Potency [17] | Potency [18] | Potency [7] | Potency [9] | Potency [19] | Potency [16] | outcome [10] | Potency [12] | Potency [14]
